This is an account of results in PubChem BioAssay AID1478 (National Center for Advancing Translational Sciences (NCATS), 2009).

Where “and” joins values, the source holds several entries; their conditions need not be identical. Equal entries are not always repeated. Among all 200,000 compounds or so, about 860 (0.43%) were called active. The entries come from a sample that favours actives as a whole. Values without a mark were called inactive. Calls follow the shape of the dose curve; as a rule, active = well fitted inhibition curve with a large enough effect; inconclusive = small, poorly fitted or top-dose-only effect; inactive = flat fitted curve, though single readings scatter.
Potency is read from the fitted curve at half-maximal effect.

Cruzipain (Trypanosoma cruzi), sequence (P25779 123-467 limits assumed): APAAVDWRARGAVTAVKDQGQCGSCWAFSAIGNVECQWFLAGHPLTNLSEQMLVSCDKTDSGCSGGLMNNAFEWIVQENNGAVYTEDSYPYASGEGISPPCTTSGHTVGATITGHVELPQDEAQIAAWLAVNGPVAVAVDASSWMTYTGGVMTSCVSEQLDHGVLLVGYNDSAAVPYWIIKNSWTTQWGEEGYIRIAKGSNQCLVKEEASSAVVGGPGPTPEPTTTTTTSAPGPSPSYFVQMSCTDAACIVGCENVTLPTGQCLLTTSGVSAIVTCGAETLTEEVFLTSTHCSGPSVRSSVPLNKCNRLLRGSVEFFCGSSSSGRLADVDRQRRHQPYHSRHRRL

For the experiment, the target named is Cruzipain (Trypanosoma cruzi) (UniProt P25779). The experiment is described as follows: qHTS Assay for Promiscuous and Specific Inhibitors of Cruzain (with detergent). Also: nearly all actives have a fitted effect of over 40% in size. The note with it: purified cruzain, Z-FR-AMC fluorescence, 0.01% Triton. As for the experimental part:
Cruzain (3.4.22.51) is a cysteine protease from the tropical parasite Trypanosoma cruzi. Dual qHTS experiment was performed against the NCGC compound collection in order to 1) identify novel inhibitors of the enzyme and 2) profile the compound collection for promiscuous inhibitors operating via colloidal aggregation (by performing detergent-free and detergent-containing comparison screens). Cruzain was assayed by the use of fluorogenic coumarin-based substrate Z-FR-AMC: proteolytic cleavage releases AMC, whose fluorescence is measured at 360 nm excitation and 450 nm emission. Purified cruzain was supplied by the labs of Prof. James McKerrow and Brian Shoichet, UC San Francisco.
This assay had 0.01% Triton X-100 concentration. See also releated assay "qHTS Assay for Promiscuous and Specific Inhibitors of Cruzain (without detergent)" with 0.00005% Triton X-100.
See following references for additional details:
Assay Provider: Shoichet, Brian; University of California, San Fancisco
Screening Center PI: Austin, C.P.
Screening Center: NIH Chemical Genomics Center [NCGC]
Buffer: 100 mM Sodium Acetate, pH 5.5, 5 mM DTT, Triton X-100 concentration: 0.01%.
Buffer in columns 3 and 4 as negative control (no enzyme).
Substrate solution: 2 uM final concentration of Z-FR-AMC (catalog number I-1160, Bachem) dispensed throughout the plate.
Enzyme: 1.5 nM Cruzain final concentration in columns 1, 2, 5-48. Column 1 is neutral (100% activity). Column 2 contained titration of covalent inhibitor K11777, starting concentration 1 mM, then 1:2 dilution in duplicate).
Three uL of enzyme or buffer were dispensed to 1536-well Greiner black solid bottom plates. Compounds and controls (23 nL) were transferred via Kalypsys PinTool. The plates were incubated for 15 min at room temperature, and then 1 uL of substrate solution was added to start the reaction. The plates were immediately transferred to and read 4 times every 30 seconds for 2 min on ViewLux High-throughput CCD imager (Perkin-Elmer) using 360 nm excitation and 450 nm emission fluorescence protocol. The fluorescence intensity difference between the third and the first time points (time lapse of 60 seconds) was used to compute reaction progress.
As for `COc1ccc(OC)c(-n2nnc3c(sc4nc(C)c(Br)c(C)c43)c2=O)c1`, the max response, negative = inhibition was -8.66%. On to `c1ccc(-c2nnc(SCc3nc4ccccc4[nH]3)o2)cc1`, for which the Potency is 25.1 µM (active). `O=C(/C=C/c1ccccc1)c1ccoc1`: the max response, negative = inhibition is -1.4%. The same measure, in the same setting: in the case of `COCCn1c(SCC(=O)c2cc(C)ccc2C)nc2cc(C(=O)NC3CCCC3)ccc2c1=O` it was -0.0872%; in that of `COC(=O)C(C)N(C#N)c1nc(C)nc(C)n1` (stereo not drawn), 4.3%; in that of `O=C(CNC(=O)c1ccco1)OCC(=O)c1ccccc1`, -1.99%. Still for that read-out and setting: in the case of `CCc1nc(-c2cc(S(=O)(=O)N3CCN(c4ccc(OC)cc4)CC3)ccc2OC)no1` it was -3.17%; in that of `COc1cccc(-c2cc(C(=O)Nc3ccc(C)cc3)[nH]n2)c1`, -0.83%; in that of `O=C(NCc1ccccn1)c1cc(-c2ccccc2Cl)on1`, -2.6%. `CCOC(=O)c1c(S(=O)(=O)NCC(=O)Nc2ccc(Cl)c(C(F)(F)F)c2)c(C)n(C)c1C`: the max response, negative = inhibition was -11.4%. On to `COc1ccc(CNC(=O)c2cc3cccc(OC)c3oc2=O)cc1`, for which the max response, negative = inhibition is -0.986%.

Consider `O=C(CSc1nc2nccnc2c(=O)n1CCc1c[nH]c2ccccc12)Nc1ccccc1F`, for which the max response, negative = inhibition was -2.4%. On to `COc1ccc(OC)c(CNC(=O)Cn2nc(C)c3c(C)n(-c4ccccc4)nc3c2=O)c1`, for which the max response, negative = inhibition was -2.6%.

`c1ccc(Nc2nc(N3CCOCC3)c3ccccc3n2)cc1`: the Potency is 14.1 µM (active). For the molecule `CCOc1ccccc1NC(=O)CSc1ncc(S(=O)(=O)c2ccc(C(C)(C)C)cc2)c(=O)[nH]1`, the Potency is 28.2 µM (active). Consider `COc1ccc(Cc2nc3ccc(C(=O)NCc4ccc(OC)cc4OC)cc3o2)cc1`, for which the max response, negative = inhibition is -5.34%. Still for that read-out and setting: in the case of `Cc1cc(C)nc(N(C#N)CC(=O)Nc2ccccc2)n1` it was 7.7%; in that of `COc1cc(-c2noc(-c3ccc(N4CCCC4)c([N+](=O)[O-])c3)n2)cc(OC)c1OC`, -7.32%. Still for that read-out and setting: in the case of `COc1ccccc1-n1c(-c2ccc(C)cc2)cn2c3c(=O)n(C)c(=O)n(C)c3nc12` it was 0.477%. The same measure, in the same setting: in the case of `COc1ccc(-c2nc3scc(CCNS(=O)(=O)c4cc(F)ccc4OC)n3n2)cc1OC` it was -6.79%; in that of `O=C(/C=C/c1ccccc1)c1ccccc1O`, -1.13% and 3.47%.

For the molecule `CCN(CC)S(=O)(=O)c1nnc(NC(=O)COc2ccccc2Cl)s1`, the max response, negative = inhibition is -2.1%. On the same count and under the same terms, in the case of `Cc1cc(C(=O)Nc2ccccc2N2CCOCC2)c2ccccc2n1` it was 7.98%. `COc1ccc(Cn2ccn(CC(=O)Nc3cc(C)ccc3C)c(=O)c2=O)cc1`: the max response, negative = inhibition was -6.93%. For `Cc1ccccc1CNC(=O)c1cccc(NC(=O)c2nsc3ccccc23)c1`, the max response, negative = inhibition was -4.52%.

With `O=C(NCc1ccc2c(c1)CCN2C(=O)c1ccccc1)c1ccccc1`, the max response, negative = inhibition is 1.91%. Take `Cc1ccc(-c2cnc(C3CC3)o2)cc1S(=O)(=O)Nc1cccc(C)c1C`: the max response, negative = inhibition is -6.32%.

In the case of `Cn1c(C(=O)NCCCN2CCN(c3cccc(Cl)c3)CC2)cc2c(=O)n(C)c3ccccc3c21`, the max response, negative = inhibition is -27.7%. `Cc1ccc(-c2cn3c(n2)sc2cc(C(=O)NCc4cccs4)ccc23)c(C)c1`: the max response, negative = inhibition is -2.89%. For `Cc1ccc(-c2onc(C)c2C)cc1S(=O)(=O)Nc1ccccn1`, the max response, negative = inhibition is -0.474%. On the same count and under the same terms, in the case of `O=S(=O)(c1ccccc1)c1nc(-c2ccc(Cl)cc2Cl)oc1N1CCCCC1` it was -15.9%; in that of `Cc1ccccc1CNC(=O)C(=O)NCC(c1cccs1)S(=O)(=O)c1cccs1` (stereo not drawn), -2.25%.

As for `Cc1ccccc1CSc1nc2c([nH]c3ccccc32)c(=O)n1C`, the max response, negative = inhibition was -1.56%. The same measure, in the same setting: in the case of `Cc1cc(=O)c2cc(C(=O)Nc3cccc(C)c3C)ccc2[nH]1` it was -3.15%; in that of `Cc1ccc(C)c(NC(CC(=O)c2ccccc2)C(=O)OCC(=O)c2cccs2)c1` (stereo not drawn), -3.94%. With `C=CC(=O)c1ccc2ccccc2c1`, the Potency was 3.98 µM (active). On to `Cc1ccccc1CSCCNC(=O)C1CCN(S(=O)(=O)Cc2ccccc2)CC1`, for which the max response, negative = inhibition is -4.58%. The same measure, in the same setting: in the case of `COc1ccccc1/C=C/C1=NC(=C\N(C)C)/C(=O)O1` it was -17.3%; in that of `COc1ccc(-c2c3c(=O)n(C)c(=O)n(C)c3cn2-c2cccc(OC)c2)cc1`, -3.29%.

Consider `O=C(COc1ccccc1)NCCc1nc2ccccc2[nH]1`, for which the Potency is 15.8 µM (active). In the case of `O=C(CS(=O)(=O)c1cccc2nsnc12)N1CCN(c2cccc(Cl)c2)CC1`, the max response, negative = inhibition was -2.29%. On the same count and under the same terms, in the case of `CCCn1c(-c2ccc(F)cc2)nc2c(NCC3CCCN3CC)nc(C)nc21` (stereo not drawn) it was -1.1%; in that of `CN(C)c1ccc(-c2nc(NCCN3CCOCC3)c3ccccc3n2)cc1`, -4.87%. As to `Cc1ccc(CNS(=O)(=O)c2ccc(C(=O)N(C)C)s2)cc1`, the max response, negative = inhibition is -0.386%. Turning to `O=C(NCc1ccccc1Cl)C1=Cc2cc(Br)ccc2OC1`, the max response, negative = inhibition was -4.23%. Regarding `CC(=O)c1c(O)c(C)c(O)c(Cc2c(O)c3c(c(C(=O)/C=C\c4ccccc4)c2O)OC(C)(C)C=C3)c1O`, the Potency was 31.6 µM (active).

In the case of `COc1ccc(OC)c(-n2nnc(-c3nc(-c4cc(OC)c(OC)c(OC)c4)no3)c2C)c1`, the max response, negative = inhibition was 2.73%. Regarding `COc1cc(Cl)c(NC(=O)C(NS(=O)(=O)c2cccs2)C(C)C)c(OC)c1` (stereo not drawn), the max response, negative = inhibition is -0.797%. Still for that read-out and setting: in the case of `Cc1ccc(-c2c3c(=O)n(C)c(=O)n(C)c3cn2-c2ccccc2O)cc1` it was 0.548%; in that of `CC(NC(=O)CCc1cn(Cc2ccccc2Cl)c2ccccc12)c1ccccc1` (stereo not drawn), -2.02%; in that of `CC(Oc1ccc(Cl)cc1)C(=O)OCC(=O)Nc1ncc(Cl)cc1Cl` (stereo not drawn), -4.76%. Regarding `Cc1cccc(C(=O)NCCCN2CCCC2=O)c1`, the max response, negative = inhibition was 6.06%.

Turning to `O=C(OCN1C(=O)c2ccccc2C1=O)/C(=C\c1ccco1)NC(=O)c1ccccc1`, the Potency was 0.316 µM (active).

For `CCn1c(=N)c(S(=O)(=O)c2ccc(F)cc2)cc2c(=O)n3ccccc3nc21`, the Potency was 22.4 µM (active).

With `COc1ccccc1NC(=O)C(=O)c1cc(C)n(-c2ccccc2F)c1C`, the max response, negative = inhibition is -2.07%. Take `CCOC(=O)c1ccc(CSc2nnc3cc(C)c4ccccc4n23)cc1`: the max response, negative = inhibition was -5.57%. For the molecule `O=C(NCc1ccccc1)C(=O)NCC(c1ccco1)S(=O)(=O)c1ccc(Cl)cc1` (stereo not drawn), the max response, negative = inhibition was -1.1%.

As to `COc1ccc(-n2c(=O)c3c(c4cc(OC)ccc4n3C)n(Cc3cccc(C)c3)c2=O)cc1`, the max response, negative = inhibition was -1.25%.
